Results: the supplement of paper PMC3334620
Over roughly 33,000 sequences, “E-score (-0.5 to 0.5)” has its median near -8e-05; the highest 2% begin near 0.23. Shown is part of a subset that was picked to be rich in the highest values.

Biological target: T1, Nrg2 (UniProt P38082)
T1 sequence: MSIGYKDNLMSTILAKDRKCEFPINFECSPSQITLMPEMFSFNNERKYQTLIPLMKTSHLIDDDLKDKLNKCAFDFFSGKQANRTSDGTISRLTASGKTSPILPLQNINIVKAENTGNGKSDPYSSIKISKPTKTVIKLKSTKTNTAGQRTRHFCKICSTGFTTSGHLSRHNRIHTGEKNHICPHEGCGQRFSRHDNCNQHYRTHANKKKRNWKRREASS
Experiment: PBM E-score (8-mer binding enrichment) (E-score (-0.5 to 0.5)); higher = stronger / more preferred TF binding
Details: protein concentration: 100 nM; construct: GST-full length
Method: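 Universal 'all 10-mer' protein binding microarrays (Agilent AMADID 015681) probed with GST-tagged S. cerevisiae TFs (full-length or DBD) made by in vitro transcription/translation (PURExpress), about 100-200 nM. Bound TF was detected with fluorescent anti-GST. Each ungapped 8-mer (which stands for itself and its reverse complement) is scored by the PBM enrichment score (E-score), a modified Wilcoxon-Mann-Whitney statistic from -0.5 to +0.5, computed with the Universal PBM Analysis Suite. Scale: above 0.35 generally sequence-specific binding.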

| Sequence | PBM E-score |
| --- | --- |
| CATGCGCA | 0.164 |
| CAGCAACA | 0.159 |
| AAAGGAGG | -0.252 |
| ACCCGCGT | -0.119 |
| TATACTGA | 0.261 |
| GGCCAACC | 0.0203 |
| CGGGCCCC | 0.119 |
| ATTCCACC | 0.0335 |
| ACACTATG | 0.0263 |
| CAGATGCA | -0.158 |
| CCAATAAA | 0.079 |
| AACCTTAA | 0.293 |
| CGCGCTTA | 0.254 |
| AATATATA | 0.0908 |
| GTACTACA | 0.191 |
| AATTGAGA | 0.0993 |
| ACCATCTC | 0.0848 |
| CAAAATCG | 0.109 |
| CGCCCTAA | -0.171 |
| CAGGGATC | 0.238 |
| ACCCGCTG | -0.133 |
| AGAATGGC | 0.0093 |
| AACCTGGC | -0.18 |
| ACATAATC | 0.193 |
| CTTGCAAA | 0.232 |

| Sequence | PBM E-score |
| --- | --- |
| GAAGAACA | 0.155 |
| ACCCTAGA | 0.284 |
| CCAGGGGC | 0.0624 |
| GACCCTGA | 0.389 |
| AGATTCGA | 0.0269 |
| CGGTGATA | -0.0567 |
| CGTTCTCA | -0.0327 |
| CTCTCTTA | -0.0805 |
| ATATTAAT | 0.286 |
| AATTCGCA | 0.229 |
| GGATCGCC | 0.0218 |
| ATAAGAAT | 0.135 |
| ATCTGCTC | -0.0264 |
| TAAATGGA | -0.0213 |
| AAAGTTGT | 0.297 |
| ATAAGAAC | 0.36 |
| AAATTGCT | -0.0593 |
| CCGCCTGA | -0.0981 |
| CAGCAAGC | -0.226 |
| ATCGCATG | 0.188 |
| AACATAAT | 0.248 |
| GCCGAAAC | -0.0148 |
| GATCAACA | -0.0582 |
| CGCGTTTA | 0.0535 |
| CTGAGAAC | 0.0907 |

| Sequence | PBM E-score |
| --- | --- |
| TGTGAGAA | 0.183 |
| CAATTCGG | 0.0993 |
| TCCTATAA | -0.0317 |
| GCCCCTGA | 0.292 |
| CTTTCGCA | -0.0222 |
| CATACCTA | -0.0293 |
| AATTTCCG | 0.206 |
| ACCCCTGA | 0.297 |
| CTAAACCC | -0.0134 |
| AGCGCTTA | 0.131 |
| TTAAATAA | 0.186 |
| AGAGCCCC | -0.139 |
| GATATATA | 0.247 |
| GAAAGGCA | -0.0231 |
| GAGCTCGA | 0.183 |
| AAATCGCG | 0.233 |
| ATATATAA | 0.24 |
| CAAGTTTC | -0.00709 |
| GGGCTGCA | 0.0573 |
| TCATTGAA | -0.122 |
| ATAATATA | 0.268 |
| CGCCCGAG | 0.117 |
| GAAATGAA | 0.29 |
| ATGTCGAC | 0.254 |
| CCTGCTGA | 0.171 |

| Sequence | PBM E-score |
| --- | --- |
| ACGATCGA | 0.0838 |
| CATTCGTA | -0.0996 |
| ACCCTGTG | 0.289 |
| AGAATACC | 0.191 |
| TGCCCACA | -0.0506 |
| ATCCAGGG | 0.349 |
| AACGAAAT | 0.251 |
| GATATCGA | 0.0243 |
| ACTTGGCC | -0.0839 |
| TGGGGACA | -0.187 |
| CGCGCTGA | 0.0409 |
| CATTAAAA | 0.252 |
| CAGTTGGA | -0.00944 |
| AACAGATG | -0.0815 |
| CTTTACTA | 0.26 |
| CTAATATA | 0.13 |
| CTATCAAG | 0.0817 |
| GGGCGCCA | 0.191 |
| TTAGTAAA | 0.169 |
| AACCCTTG | 0.194 |
| CATTTATC | 0.0481 |
| GGCGACAA | -0.0104 |
| TGGTTCAA | 0.103 |
| ACGCGGAA | -0.0174 |
| ACCTTCTA | -0.0686 |

| Sequence | PBM E-score |
| --- | --- |
| ACGGACCT | 0.17 |
| ATAAATTC | 0.0818 |
| ATTAGTGG | 0.15 |
| ACCCCTTA | 0.178 |
| ACTACGTA | 0.0132 |
| ACGTCAGC | 0.129 |
| AAAATGCG | 0.0104 |
| ATCTCAAC | 0.158 |
| CAGGGTCC | 0.446 |
| AATTAAAA | 0.126 |
| CTATTTCC | 0.255 |
| GGCGGGAA | -0.11 |
| AATATCGG | 0.137 |
| AATTCTCC | 0.118 |
| ATAATCGA | 0.0835 |
| CATTCGCA | -0.0034 |
| CGAGTTAC | 0.215 |
| GACAACCA | 0.122 |
| CCTTTAAG | -0.0435 |
| CTCAGGGC | 0.157 |
| CGTTTCAC | -0.00605 |
| ATATAAAG | 0.0638 |
| CATTGCAG | 0.0963 |
| AGAGAAAG | -0.00961 |
| AAAGAGGC | -0.228 |

| Sequence | PBM E-score |
| --- | --- |
| CTCGATCC | -0.0858 |
| AACCCGCG | 0.267 |
| AAGATATC | 0.149 |
| CGCGCGCC | 0.211 |
| AGGGGGCC | -0.189 |
| CGCATGCC | 0.145 |
| GAATATCA | 0.0654 |
| ATTTCGCC | 0.0633 |
| CACGCGAA | -0.135 |
| CCGCTGCG | -0.14 |
| ACGGACCG | -0.252 |
| CCCAACTC | 0.256 |
| CATCTGTC | -0.0868 |
| AAAAATAT | 0.101 |
| AATATTCA | 0.144 |
| GCGCTTCC | -0.0589 |
| ATACTGAC | 0.146 |
| CTTCGGAC | 0.0444 |
| GGCGAAGA | -0.0414 |
| ATGGCCTC | -0.0922 |
| CACAAGAG | 0.14 |
| GCCGCGCC | -0.0901 |
| CCAACTAA | 0.0905 |
| GTTTACGA | -0.00773 |
| GTCCCACA | 0.0612 |

| Sequence | PBM E-score |
| --- | --- |
| AACCCTGG | 0.315 |
| ACAGACAC | -0.0421 |
| CGCGGGGA | 0.165 |
| CTCCCAAC | -0.0556 |
| CGAAGACC | 0.0649 |
| ATCTCTCA | 0.236 |
| TAAATCGA | 0.151 |
| ATTTCGAG | 0.14 |
| GCCGCGCA | -0.0674 |
| CAAGCGCA | 0.363 |
| CCTCGAGG | 0.242 |
| AATCATTA | 0.0429 |
| CTGATGAA | 0.0121 |
| ATCAGATG | -0.0502 |
| AACCCGCA | 0.0835 |
| CAATACAG | 0.125 |
| AACGAAAG | -0.0319 |
| ACGGTTCG | -0.169 |
| CTTGCGCA | 0.264 |
| CGAATTAA | 0.175 |
| ACCCCCAG | -0.291 |
| AATTCGCT | 0.318 |
